# Bioassay records from PubChem BioAssay.
# IMPase Li inh: IMPase inhibition in cells with lithium potentiation; CHO-M1 cells, IP1 TR-FRET (IP-One), carbachol + lithium; Potency, µM (doses to about 59.4 µM), for the others: at the highest dose activity, negative = IMPase inhibition, hits mostly inhibitors; 0.35% of 210,000 active; AID 1457;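 note: IP1 builds up when IMPase is blocked and the TR-FRET signal falls; potency is the fitted concentration of half-maximal effect; plate controls were basal vehicle for no effect and high inhibitor control for full effect; nearly all actives have a fitted effect of over 50% in size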
#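 CHO-M1, 2000 cells/well, 16–30 h culture; cpd + low Li+, 30 min 37C; lysis with d2-IP1/Eu-anti-IP1 Ab, 10 min RT; TR-FRET 665/620 ratio and 620 channel; AC50 via Hill.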
# PNC inhibitor: blocks assembly of the perinucleolar compartment | activity change (PNC), negative = inhibition, % at 10 µM | 3.1% of 140,000 active | PC3M PTB-GFP, PNC prevalence imaging, 16 h; hits give low values;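 active = readout at or below -70, meaning at least 70% loss of cells showing the perinucleolar compartment, a nuclear body marking cancer cells; inconclusive = readout between -30 and a set limit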;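 note: plate controls were DMSO wells for no effect and camptothecin positive control wells for full effect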
#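 PC3M cells stably expressing PTB-GFP, 750–1000 cells/well, treated 16 h at 37 °C with compound (23 nl of library stock), in duplicate. After paraformaldehyde fixation and Hoechst stain, imaged at 20x; PNC prevalence scored by image analysis.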
# HPGD block: blocks human HPGD enzyme activity; P15428; purified HPGD, NADH fluorescence kinetic, PGE2 substrate; Potency, µM, inactives show at the highest dose activity change, negative = inhibition, hits mostly inhibitors; 4.3% of 150,000 active; active = well fitted inhibition curve with a large enough effect, not every such curve was filed as active; inconclusive = small, poorly fitted or top-dose-only effect, or another doubt; inactive = no such curve, though single readings can be large or run the other way; note: potency is the fitted concentration of half-maximal effect
#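 20 nM HPGD preincubated 15 min at room temperature with compound in 50 mM Tris-HCl pH 8, 0.01% Tween 20. Started with 1 mM NAD+ and 30 uM prostaglandin E2; NADH fluorescence (360/450 nm) read 5 times over 30-s intervals, last minus first.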
# ALDH1A1 block: inhibitors of human aldehyde dehydrogenase 1A1. P00352. Purified ALDH1A1, NADH fluorescence, propionaldehyde substrate. Potency, µM (highest dose often 75.3 µM), for inactives: at the highest dose activity, negative = inhibition, most hits filed as inhibitors. 7.3% of 220,000 active. AID 1030; active = well fitted inhibition curve with a large enough effect, not every such curve was filed as active; inconclusive = small, poorly fitted or top-dose-only effect, or another doubt; inactive = no such curve, though single readings can be large or run the other way;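 note: potency is the fitted concentration of half-maximal effect; plate controls were no enzyme wells and a reference inhibitor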
# IMPase inh: cell-permeable inhibitors of inositol monophosphatase (IMPase); inhibition (IP1 accumulation), % at 46.1 µM; 120,000 tested, under 10 active; CHO-M1 cells, IP1 accumulation, HTRF TR-FRET ratio; AID 901; active = well fitted curve in the direction sought with a large enough effect in the signal ratio, not every such curve was filed as active; inconclusive = small, poorly fitted or top-dose-only effect, or a change in a side signal; inactive = no such curve, though single readings can be large or run the other way; the % refers to the signal ratio;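 note: cells stimulated with carbachol in lithium chloride buffer; plate controls were DMSO basal wells for no effect and reference inhibitor wells for full effect; higher means more IMPase inhibition seen as more IP1 and lower FRET ratio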
#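 CHO-M1, 2000 cells/well, cultured 16–30 h; cpd up to 46 uM; carbachol (50 uM solution, stimulation buffer w/ 50 mM LiCl, pH 7.4), 30 min 37C; IP-One TR-FRET, 10 min RT; Ex 320/Em 665, 620; Hill-fit AC50.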
# 12-hLO inh: 12-hLO (ALOX12) enzyme inhibition; purified 12-hLO, xylenol orange hydroperoxide absorbance; Potency, µM (top dose mostly 57.1 µM), inactives show at the highest dose activity change, negative = inhibition, most hits filed as inhibitors; 0.12% of 150,000 active; note: potency is the fitted concentration of half-maximal effect; nearly all actives have a fitted effect of over 55% in size
# Target sequence (P18054 whole entry, looked up): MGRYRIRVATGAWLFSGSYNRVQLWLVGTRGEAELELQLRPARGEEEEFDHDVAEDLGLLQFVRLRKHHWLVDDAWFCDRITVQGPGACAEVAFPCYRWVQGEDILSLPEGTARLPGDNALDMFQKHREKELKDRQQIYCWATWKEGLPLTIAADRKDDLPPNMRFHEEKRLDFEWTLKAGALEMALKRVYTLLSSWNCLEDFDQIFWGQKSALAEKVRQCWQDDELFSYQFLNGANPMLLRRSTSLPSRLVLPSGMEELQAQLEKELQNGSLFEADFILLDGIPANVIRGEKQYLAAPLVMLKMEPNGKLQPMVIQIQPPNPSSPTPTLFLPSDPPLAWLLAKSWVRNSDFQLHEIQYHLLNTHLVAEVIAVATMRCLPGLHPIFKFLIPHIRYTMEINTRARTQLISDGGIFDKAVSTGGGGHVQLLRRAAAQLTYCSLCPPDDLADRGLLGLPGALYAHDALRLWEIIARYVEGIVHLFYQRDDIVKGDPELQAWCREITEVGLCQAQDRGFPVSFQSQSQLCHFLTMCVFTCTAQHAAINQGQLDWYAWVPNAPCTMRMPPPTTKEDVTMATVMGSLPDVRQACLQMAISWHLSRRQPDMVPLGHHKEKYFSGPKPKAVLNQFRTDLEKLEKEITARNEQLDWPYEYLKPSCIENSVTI
#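 Hydroperoxide formation by human 12-lipoxygenase from 40 uM arachidonic acid was followed colorimetrically via ferric-xylenol orange complex, using the 573/405 nm absorbance ratio. Enzyme concentration was 150 nM, with 30 min reaction at room temperature.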
# Active calls of the source: *; ? = inconclusive; · = no result shown; [ ] = remark or other dose. Most compounds without a hit are left out; they make up all but 11% or so of the library. Unless noted, calls come from the whole dose curve; as a rule, active = well fitted curve in the direction sought with a large enough effect; inconclusive = small, poorly fitted or top-dose-only effect, or another doubt; inactive = no such curve, though single readings can be large; an effect the other way counts as inactive or inconclusive. Unless noted, % is set by controls: 0 for no effect and ±100 for the full control effect.
SMILES,IMPase Li inh,PNC inhibitor,HPGD block,ALDH1A1 block,IMPase inh,12-hLO inh
O=C(NC(=S)N1CCCc2ccccc21)c1ccccc1,-17%[38.3 µM],91,-10%,?,9,0%
Cc1cccc(-c2nc3c4c(-c5ccccc5)c(-c5ccccc5)oc4ncn3n2)c1,·,·,·,·,-12,·
CC(C)Oc1ccc(C(=O)Nc2ccc3oc(-c4ccncc4)nc3c2)cc1,·,·,·,·,-27,·
CC(C)(C)C1CCC(=NNS(=O)(=O)c2ccc(Br)cc2)CC1 (stereo unspecified),-3%,-20,-5%,1.4µM*,8,3%
Cc1ccc(-c2nn(C)c(=O)c3ccccc23)cc1S(=O)(=O)N1CCOCC1,18%,-7,14µM*,1%,-10,7%
CCOc1ncccc1C(=O)Nc1cccc(-c2nnc3n2CCCCC3)c1,14%,·,·,-12%,·,·
O=[N+]([O-])c1cccnc1N/N=C/c1ccccc1O,9%,·,·,89µM*,·,·
O=C1/C(=C/c2cccs2)SC(=S)N1c1ccccc1,5%[38.3 µM],6,-7%,9%,2,-4%
CCC1CCCCN1C(=O)CSc1nc2ccsc2c(=O)n1Cc1ccccc1 (stereo unspecified),4%[38.3 µM],9,-14%,?,0,3%
Cc1nn(-c2ccccc2)c(Cl)c1C(=O)N1CCN(c2ncnc3c2cnn3-c2ccccc2)CC1,32%[38.3 µM],-12,?,14µM*,9,3%
CCC1CCCCN1C(=O)CSc1nnc(-c2ccco2)o1 (stereo unspecified),10%,-14,-4%,20µM*,?,3%
Nc1cc(C(=O)O)c(O)c(S(=O)(=O)O)c1,?,·,-21%,?,·,-5%
COc1ccccc1-c1ccc2ncnc(NCCNC(C)=O)c2c1,-9%,·,·,?,·,·
Cc1nn(-c2ccccc2)c(N)c1Sc1cccc([N+](=O)[O-])c1,12%,5,25µM*,?,·,-1%
O=C(NC1CCN(CC(=O)N(c2ccccc2)c2ccccc2)CC1)c1ccc([N+](=O)[O-])cc1,-1%,·,·,?,·,·
O=C(NC1CCCCC1)NC1CCCCC1,10%,·,-26%,?,·,6%
[O][C@H]1[C@@H](O)[C@@H](CO)O[C@@H](O[C@@H]2[C@@H]3OC[C@H]2O[C@H](O[C@@H]2[C@@H](O)[C@H](C[C@@H]4[C@@H]5OC[C@H]4O[CH][C@@H]5O)O[C@H](CO)[C@@H]2OS(=O)(=O)O)[C@@H]3OS(=O)(=O)O)[C@@H]1O,-4%,·,-6%,6%,·,-3%[0.00818 µM]
CCn1c(=O)c(C(=O)Nc2ccccc2S(N)(=O)=O)c(O)c2ccccc21,3%[38.3 µM],-10,-2%,0%,3,-18%
Cc1cnc(CNc2ncncc2-c2cccc(NS(C)(=O)=O)c2)cn1,0%,·,·,14%,·,·
Clc1ccc(/C=N/N2CCN(Cc3ccccc3Cl)CC2)cc1,11%,·,·,-6%,·,·
Cc1ccc(S(=O)(=O)N2CCN(C(=O)CSc3nnnn3C)CC2)c(C)c1,12%,·,·,25µM*,·,·
COC(=O)Cc1c(C)[nH]n(-c2cc(Cl)cc(Cl)c2)c1=O,0%,·,·,7.1µM*,·,·
O=C1NN(c2ccccc2)C(=O)/C1=C/c1ccc(Sc2cccc3ccccc23)o1,-1%,-20,18µM*,-5%,-11,0%
CC(C)N(C(=O)COC(=O)[C@H](C)NC(N)=O)c1ccccc1,-1%,·,·,0%,·,·
COc1ccc(C(=O)/C(=C/O)N=Nc2ccc(F)cc2)cc1,20%,·,·,4µM*,·,·
SMILES,IMPase Li inh,PNC inhibitor,HPGD block,ALDH1A1 block,IMPase inh,12-hLO inh
COC(=O)CCCCCN1C(=O)NC(CC2CC2)C(C(=O)OCc2ccccc2)=C1C (stereo unspecified),19%,·,-13%,?,·,-6%
COc1cc(CNn2nnnc2N)cc(Br)c1OCc1c(Cl)cccc1Cl,30%[38.3 µM],21,16µM*,2%,0,-3%
CCN(CC)CCNC(C(=O)Nc1cc(C(F)(F)F)ccc1Cl)c1ccccc1 (stereo unspecified),17%,49,-6%,?,12,2%
CCOC(=O)N/N=C/c1cn(Cc2ccc(Cl)cc2)c2ccccc12,-3%,-105*,-5%,2%,·,-1%
CCc1ccc2oc(-c3cc(N)cc(C)c3O)nc2c1,16%[38.3 µM],-107*,-5%,?,0,-14%
O=C(CSc1nc(O)cc(=O)n1-c1ccccc1)Nc1ccc(Br)cn1,-1%,·,·,2%,·,·
CCN(CC)S(=O)(=O)c1ccc(OC)c(NC(=O)COc2ccc3c(C)cc(=O)oc3c2)c1,6.3µM*,-30,?,?,?,3%
COc1cc(/C=C(\C#N)C(=O)NC2CCCCC2)ccc1OCc1ccc(C(=O)O)cc1,-3%,·,·,14µM*,·,·
CCOc1ccc(NC(=O)Cn2c(=O)n(Cc3ccc(C(=O)NCc4ccc(C)cc4)cc3)c(=O)c3ccccc32)cc1,·,·,·,·,-7,·
CC(=O)N(OCc1ccccc1)[C@@H]1c2cc(C#N)ccc2OC(C)(C)[C@H]1O,-6%,·,-1%,2%,·,-1%
COc1ccc(C2Nc3ccccc3C(=O)N2Cc2ccco2)cc1COc1ccc(F)cc1 (stereo unspecified),14%,141,?,2.5µM*,-1,-7%
COc1cc(/C=N/NC(=O)CCN2CCN(c3ccccc3)CC2)cc(OC)c1OC,2%,-86*,-12%,-11%,·,-3%
Cn1c(SCC(=O)Nc2ccc3nc(SCC(=O)N4CCCC4)sc3c2)nnc1-c1ccccc1,8%[38.3 µM],-22,4µM*,22µM*,?,-11%
CC(C)C[C@@H](CC(=O)N[C@@H](CCCN)CC(=O)N[C@@H]1CCCC[C@H]1C(=O)N[C@H](CC(=O)N[C@@H](CCC(=O)O)CC(=O)O)Cc1c[nH]c2ccccc12)NC(=O)[C@@H]1CNCC[C@H]1N,15%,·,-7%,-7%,·,2%
Cc1noc(C)c1-c1nccc(NCc2cccs2)n1,26%,·,·,?,·,·
COc1ccc(C(C)=O)cc1CSc1nnc(C)s1,8%[38.3 µM],-3,18µM*,?,-3,0%
CCOC(=O)CCCc1sc(N)nc1-c1[nH]c(=O)[nH]c1C,-5%[38.3 µM],15,32µM*,13µM*,-2,-9%
COC(=O)C1OC(=O)C2OC23[C@]2(C)C(OC(C)=O)CC4C(C)(C)C(=O)CC[C@]4(C)C2CC[C@@]13C (stereo partly specified),-2%,·,-7%,-3%,·,1%
CCc1nc(SCC(=O)NNC(=O)c2ccc(OC)cc2)c2ccccc2n1,8.9µM*,·,·,?,·,·
CCCCC[C@H](O)/C=C/[C@@H]1[C@H]2C/C(=C/CCCC(=O)O)C[C@H]2C[C@H]1O,-2%,·,-10%,12%,·,3%
O=C(/C=C/c1ccco1)Nc1ccc(N2CCCC2)cc1,11%,29,-5%,-6%,·,0%
O=C(NC(=S)Nc1ccc(N2CCOCC2)cc1)c1ccco1,-6%,-3,22µM*,?,·,-1%
Cc1cc(N/N=C/c2cccc(Cl)c2)nc(NCc2ccccc2)n1,16%,17,-11%,-1%,·,-5%
O=C(NC(=S)Nc1ccccc1N1CCCCC1)c1ccccc1,-10%,·,·,19µM*,·,·
COc1ccc(CC(=O)Nc2ccc(-c3noc(-c4cc(OC)c(OC)c(OC)c4)n3)cc2)cc1,-22%,-100*,?,-6%,-9,-5%
C[C@@H]1CCCN(C[C@@H](O)CN2CCCc3ccccc32)C1,-1%,·,-12%,-1%[13.5 µM],·,-2%[11.4 µM]
